# Screening data from PubChem BioAssay.
# KCNH2 WT inh – inhibitors of human wildtype KCNH2 potassium channel; Q12809; U2OS, BacMam KCNH2, thallium flux FluxOr; active compounds read low; activity change, % at 1.84 µM; 0.37% of 340,000 active; AID 720551;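 active = maximum activity change below -70%; inconclusive = maximum activity change between -70% and -50%; inactive = maximum activity change above -50%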; note: % is set by controls: 0 for no effect and ±100 for the full control effect
# Target sequence (Q12809 whole entry, looked up): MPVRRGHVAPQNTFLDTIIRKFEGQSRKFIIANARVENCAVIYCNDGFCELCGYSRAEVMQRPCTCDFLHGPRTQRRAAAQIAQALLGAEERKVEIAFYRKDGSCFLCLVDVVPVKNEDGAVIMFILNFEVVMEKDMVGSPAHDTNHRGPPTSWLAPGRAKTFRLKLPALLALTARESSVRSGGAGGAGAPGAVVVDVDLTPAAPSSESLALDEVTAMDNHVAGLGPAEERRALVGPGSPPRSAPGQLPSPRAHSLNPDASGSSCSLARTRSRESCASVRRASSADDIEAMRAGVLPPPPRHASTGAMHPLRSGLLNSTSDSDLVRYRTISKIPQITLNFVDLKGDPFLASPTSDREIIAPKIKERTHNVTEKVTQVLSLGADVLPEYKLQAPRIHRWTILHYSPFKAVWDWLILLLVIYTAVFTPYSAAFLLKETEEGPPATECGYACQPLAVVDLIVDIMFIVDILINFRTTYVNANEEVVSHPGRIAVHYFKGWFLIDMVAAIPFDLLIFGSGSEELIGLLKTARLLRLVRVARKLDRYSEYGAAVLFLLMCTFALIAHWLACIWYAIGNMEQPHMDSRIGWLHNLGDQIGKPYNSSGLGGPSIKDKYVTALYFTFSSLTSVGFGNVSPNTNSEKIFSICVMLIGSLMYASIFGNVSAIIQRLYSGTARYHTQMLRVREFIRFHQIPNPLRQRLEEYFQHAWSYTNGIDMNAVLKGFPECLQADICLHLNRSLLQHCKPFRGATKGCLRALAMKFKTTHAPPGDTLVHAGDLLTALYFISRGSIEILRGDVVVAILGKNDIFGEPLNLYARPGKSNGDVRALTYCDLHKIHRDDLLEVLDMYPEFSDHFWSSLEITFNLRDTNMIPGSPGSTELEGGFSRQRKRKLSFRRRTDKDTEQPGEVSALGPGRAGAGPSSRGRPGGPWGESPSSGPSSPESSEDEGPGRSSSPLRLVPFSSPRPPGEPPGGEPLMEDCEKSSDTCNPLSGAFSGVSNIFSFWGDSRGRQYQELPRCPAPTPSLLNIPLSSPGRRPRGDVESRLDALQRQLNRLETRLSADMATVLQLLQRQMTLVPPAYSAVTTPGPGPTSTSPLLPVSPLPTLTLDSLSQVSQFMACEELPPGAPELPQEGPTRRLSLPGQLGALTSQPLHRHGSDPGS
#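 U2OS cells transduced with wild-type KCNH2 virus are loaded with FluxOr dye for 45 min, and thallium flux is measured in kinetic reads before and after stimulation buffer. Rate constants are normalized to DMSO controls.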
# KCNH2 3.1 block – KCNH2 3.1 (human) potassium channel inhibition. U2OS KCNH2 3.1, thallium flux FluxOr; active compounds read low. activity change, % (tested at about 1.8 µM). 0.95% of 340,000 active. AID 720553;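 active = maximum activity change below -70%; inconclusive = maximum activity change from -70% to -50%; inactive = maximum activity change above -50%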;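 note: thallium influx rate constant from kinetic fluorescence after stimulation buffer; % is set by controls: 0 for no effect and ±100 for the full control effect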
#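 Normalized rate constant (relative to positive and negative DMSO controls) derived from a 2 min kinetic fluorescence read after stimulation; U2OS cells expressing the 3.1 isoform via virus at 1.77 x 10^8 /mL.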
# KB-V1 cytotox – kills drug-selected multidrug resistant KB-V1 cells. KB-V1 MDR cells viability, CellTiter-Glo, 72 h. 3.4% of 400,000 active. Potency, µM (top dose mostly 46.1 µM), most hits filed as cytotoxic. AID 1347076; note: potency is the fitted concentration of half-maximal effect; % is set by controls: 0 for no effect and ±100 for the full control effect; nearly all actives have a fitted effect of over 60% in size
#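 Cytotoxicity via CellTiter-Glo luminescence after 72 h compound exposure at 37 degrees C. Cells: drug-selected KB-V1 line, DMEM phenol-red free plus 10% FBS. Compounds tested at multiple concentrations; normalized data fitted to concentration-effect curves.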
# MCF10A rereplic – DNA re-replication induction in MCF 10a cells; MCF 10A DNA re-replication, Hoechst nuclear intensity, 48 h; Potency, µM (top dose mostly 46.1 µM), for the others: at the highest dose activity, positive = re-replication, hits mostly activators; 2.9% of 350,000 active; note: potency is the fitted concentration of half-maximal effect; % of control where 0% means no effect; nearly all actives have a fitted effect of over 50% in size
# KB-3-1 cytotox – KB-3-1 parental cell cytotoxicity; KB-3-1 viability, CellTiter-Glo ATP luminescence, 72 h; Potency, µM (series often up to 46.1 µM), most hits filed as cytotoxic; 1.4% of 400,000 active; note: potency is the fitted concentration of half-maximal effect; % is set by controls: 0 for no effect and ±100 for the full control effect; nearly all actives have a fitted effect of over 60% in size
#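 72 h, 37 °C compound treatment of KB-3-1 parental cells; CellTiter-Glo added, 10 min, luminescence read. Data corrected against DMSO-only plates and normalized before curve fitting.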
# SW480 rerep – DNA re-replication induction in SW480 cells | SW480 DNA re-replication, Hoechst DNA content imaging, 48 h | Potency, µM (series often up to 46.1 µM), inactives show at the highest dose re-replication activation, usual class: activators | 1.8% of 340,000 active; note: potency is the fitted concentration of half-maximal effect; % of control where 0% means no effect; nearly all actives have a fitted effect of over 55% in size
#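 First, 250 cells per well were seeded. Next, compound or vehicle (23 nL) was pinned in, plates sat 48 hr at 37 C. Finally Hoechst was added for 40 min before fluorescence scanning.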
# Numbers without * were called inactive; i = inactive; u = inconclusive; x = no result shown; ! = a repeat was not active; [ ] = dose if it differs, or a comment. The list is not random: actives were taken first. Their share in the collection is about 7.6%. Unless noted, calls come from the whole dose curve; as a rule, active = well fitted curve in the direction sought with a large enough effect; inconclusive = small, poorly fitted or top-dose-only effect, or another doubt; inactive = no such curve, though single readings can be large; an effect the other way counts as inactive or inconclusive.
SMILES,KCNH2 WT inh,KCNH2 3.1 block,KB-V1 cytotox,MCF10A rereplic,KB-3-1 cytotox,SW480 rerep
CCCOc1ccc(C(=O)CCC(=O)NNC(=O)Cn2nc(C)cc2C)cc1,-3,4,i,6%,u,2%
Cc1ccc(S(=O)(=O)N2CCN(C(=O)[C@H](Cc3ccccc3)NC(=O)c3ccco3)CC2)cc1C,8,4,12µM*,2%,i,0%
C/C(=N\n1c(C)nc2ccccc2c1=O)c1ccc(C)o1,0,-1,i,1%,i,-3%
O=C(NCC1CCCC(CNC(=O)N2CCc3ccccc32)C1)N1CCc2ccccc21 (stereo unspecified),2,12,5.2µM*,23%,i,u
CCNc1nc(N2CCCC2)nc(N2CCCC2)n1,u,x,i,7%,i,-6%
COc1cc(C(=O)Nc2cccc(S(=O)(=O)N3CCCC3)c2)cc(OC)c1C,-7,-3,23µM*,u,u,1%
C=CCc1c(C)nc(C)nc1N/N=C/c1ccccc1O,0,10,7.3µM*,19%,i,12µM*
CCn1c(=O)c(C(=O)NCc2ccccc2)c(O)c2ccccc21,7,7,i,u,i,-12%
CC(=O)Oc1cc(C(F)(F)F)ccc1C(=O)O,x,x,x,-1%[20.6 µM],x,-1%[20.6 µM]
Cc1cc(-c2ccccc2)nc(=O)[nH]1,-167*,-192*,i,0%,i,-3%
CC1CCCN(c2ccc3nc4ccccc4c(=O)n3n2)C1 (stereo unspecified),-13,7,7.3µM*,-2%,u,-2%
Cc1ccc(Nc2nc3ccccc3n3nnnc23)cc1,-5,-8,i,u,i,-126%
N=c1oc2ccccc2cc1C(=O)Nc1ccc(F)cc1,-22,6,i,-1%,i,1%
CCOC(=O)N/N=C/c1c(C)c(C(=O)c2ccc(F)cc2)n2ccccc12,-4,2,i,-2%,i,-4%
CCn1c(=O)c(C(=O)NNC(=O)c2ccccc2Cl)c(O)c2ccccc21,12,0,u,0%,i,-6%
COc1ccc(Nc2nc3ccccc3n3nnnc23)cc1,-2,-12,5.8µM*,9%,i,3%
Cc1cc2c(C)cc(=O)[nH]c2cc1NC(=O)CCl,0,-3,u,12µM*,u,21µM*
Cc1ccc2c(c1)N(CC(=O)N(Cc1ccc3c(c1)OCO3)CC1CCCO1)C(=O)C(C)O2 (stereo unspecified),4,11,8.2µM*,1%,i,0%
Cc1csc(C)[n+]1CCC1CCCCC1,x,x,i,x,u,x
O=C1CC(O)(C(F)(F)F)Oc2c1ccc1ccccc21 (stereo unspecified),-2,-9,i,21µM*,i,u
C/C(CC(=O)NCCc1ccccc1)=N\NC(=O)COc1ccc(Br)cc1,7,-5,i,3%,i,-9%
O=C(CCCOc1ccc(Cl)cc1Cl)Nc1ccccc1C(=O)O,-1,4,i,4%,u,2%
Cc1ccc2c(CNCc3cccs3)c(C(=O)O)n(Cc3ccc(F)cc3)c2c1,x,x,i,x,12µM*,x
CCCCCCCCCn1ccc(=N)cc1,7,13,16µM*,24%,0.52µM*,2%
COc1cccc(NC(=O)c2ccccc2OCc2c(C)noc2C)c1,-15,10,u,1%,i,-8%
SMILES,KCNH2 WT inh,KCNH2 3.1 block,KB-V1 cytotox,MCF10A rereplic,KB-3-1 cytotox,SW480 rerep
O=C(c1cccn2c(=O)c3ccccc3nc12)N1CCN(c2ccccn2)CC1,-17,-9,9.2µM*,-1%,i,-17%
CCc1c(C)nc(SC/C=C/c2ccccc2)[nH]c1=O,-3,-120*,i,14%,i,13%
CCCn1nc(C(=O)Nc2ccc3c(c2)OCCO3)c2ccccc2c1=O,-18,-3,16µM*,4%,i,-2%
CCc1nnc(NC(=O)c2ccc(N(C)S(=O)(=O)c3ccccc3)cc2)s1,-5,-21,6.5µM*,-3%,i,-8%
COC(=O)c1c(NC(=O)c2ccc(S(=O)(=O)N3CCCC(C)C3)cc2)sc2c1CCN(C(C)C)C2 (stereo unspecified),x,x,i,x,i,x
CCOc1ccc(S(=O)(=O)NCc2cccnc2)c2ccccc12,-5,-17,i,2%,i,-8%
O=C(CCN1C(=O)/C(=C/c2ccc(F)cc2)SC1=S)Nc1cc([N+](=O)[O-])ccc1O,4,24,i,u,i,-9%
CCOc1ccc(C(=O)CCC(=O)N(CC)CC(=O)NCc2ccc(Cl)cc2)cc1,-160*,-2,u,8%,i,3%
CCCCN1CC(=O)N2[C@H](c3ccc(Cl)cc3)[C@@H]3C(=O)N(CC)C(=O)[C@@H]3[C@]2(C)C1=O,0,-115*,i,9%,i,-12%
CC1(C)C2CCC1(C)C(OC(=O)CNc1ccccc1)C2 (stereo unspecified),0,40,i,14%,i,-5%
CC(C)COc1cccc(C(=O)NC2(C)CCS(=O)(=O)C2)c1 (stereo unspecified),-8,9,i,-1%,i,-9%
O=C(CSc1nc(-c2cccs2)cc(C(F)(F)F)n1)Nc1cc(OCC(F)(F)C(F)F)cc([N+](=O)[O-])c1,-5,-20,16µM*,u,u,u
CCCc1nnc(NC(=O)CCC(=O)Nc2ccc(Br)cc2)s1,-16,-1,i,-3%,i,0%
COCCn1c(C2CCCCC2)nc2sc3ccccc3c(=O)c2c1=O,-11,-11,4.1µM*,7%,i,-1%
Cc1sc(NC(=O)c2ccco2)nc1-c1ccc2c(c1)CC(C)N2C(=O)C1CC1 (stereo unspecified),-15,3,u,5µM*,u,6.3µM*
O=C(Nc1cccc(S(=O)(=O)N2CCCCC2)c1)c1ccc2c(=O)n3c(nc2c1)CCCCC3,6,u,5.8µM*,24%,12µM*,-8%
CCOC(=O)C1CCCN(C(=O)c2ccc(C)cc2O)C1 (stereo unspecified),7,-2,u,-5%,i,-3%
CNC(=O)COc1ncnc2scc(-c3ccc(F)cc3)c12,-3,12,i,u,i,i[1.84 µM]
COc1ccc(N2CCN(C(=O)CCNS(=O)(=O)c3ccc(Br)s3)CC2)cc1,-8,-4,13µM*,3%,u,-5%
COc1ccc(C(=O)NCCc2ccc(C(F)(F)F)cc2)cc1S(=O)(=O)N1CCOCC1,-12,2,i,10%,i,-1%
